Compound activity: PubChem BioAssay, National Center for Advancing Translational Sciences (NCATS)
Only some compounds are listed: those with a hit (about 6.2% of all), similar ones and a draw of the others.
KB-3-1 cytotox: kills parental KB-3-1 adenocarcinoma cells; KB-3-1 viability, CellTiter-Glo ATP luminescence, 72 h; Potency, µM (highest dose often 46.1 µM), hits mostly cytotoxic; 400,000 tested, 1.4% active; further: on the % scale 0 is the no-effect control and ±100 the full control effect; nearly all actives have a fitted effect of over 60% in size
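72 h, 37 °C compound treatment of KB-3-1 parental cells; CellTiter-Glo added, 10 min, luminescence read. Data corrected against DMSO-only plates and normalized before curve fitting.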
HT1080-NT tox: kills 2HG-producing HT-1080-NT fibrosarcoma cells; HT-1080-NT fibrosarcoma viability, CellTiter-Glo ATP luminescence, 48 h; Potency, µM (top dose mostly 46.1 µM), for inactives: at the top dose activity, negative = less viability, most hits filed as cytotoxic; 360,000 tested, 1.6% active;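 further: NT is the 2HG producing partner of a matched IDH1 knockdown line; 0% = DMSO-treated cells and -100% = media-only wells without cells; nearly all actives have a fitted effect of over 55% in size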
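Luminescent CellTiter-Glo readout after 48 hours of compound exposure at 37 degrees C defined viability of HT-1080-NT cells. Activity was normalized to DMSO wells and cell-free media wells; concentration-response curves were fitted and assigned curve classes.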
HT1080 IDH1KD tx: HT-1080 IDH1 knockdown cell toxicity (counter line); HT-1080 IDH1 knockdown viability, ATP luminescence, 48 h; Potency, µM (top dose mostly 46.1 µM), for the others: at the highest dose activity, negative = toxicity, actives largely listed as cytotoxic; 360,000 tested, 2% active; AID 686971;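 further: 0% = DMSO wells and -100% = cell-free medium wells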
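After a 2 h attachment period, IDH1KD HT-1080 cells took pin-transferred compound for 48 h at 37 °C; ATP-based luminescence after 10 min room-temperature reagent incubation reported viability.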
S2 tox: cell viability loss in ATXN counter-screen; S2 cells (HEK-293 line with an ATXN2-luciferase reporter) viability, CellTiter-Fluor protease fluorescence, 24 h; Potency, µM (series often up to 56.7 µM), hits mostly cytotoxic; AID 651635; 400,000 tested, 0.49% active; further: nearly all actives have a fitted effect of over 40% in size
ATXN2 expr inh: reduces ATXN2 reporter expression in HEK-293 cells; HEK-293 ATXN2-luciferase reporter, luminescence, 24 h; Potency, µM (top dose mostly 57 µM), for the others: at the top dose activity change, negative = inhibition, hits mostly inhibitors; 360,000 tested, 0.72% active; further: on the % scale 0 is the no-effect control and ±100 the full control effect; nearly all actives have a fitted effect of over 55% in size
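qHTS (up to 57 uM final) was run with 24 h compound exposure of reporter cells at 37 °C. Each well was multiplexed: SteadyGlo luminescence measured ATXN2-luciferase expression after a fluorogenic Gly-Phe-AFC viability readout (25 uM final).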
KB-V1 MDR tox: KB-V1 MDR subline cytotoxicity; KB-V1 MDR cells viability, CellTiter-Glo, 72 h; Potency, µM (doses to about 46.1 µM), most hits filed as cytotoxic; 400,000 tested, 3.4% active; AID 1347076; further: on the % scale 0 is the no-effect control and ±100 the full control effect; nearly all actives have a fitted effect of over 60% in size
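KB-V1 cells (P-gp-expressing MDR subline of KB-3-1) in phenol-red-free DMEM with 10% FBS were exposed to library compounds over a concentration series for 72 h at 37 degrees C. Viability read by CellTiter-Glo luminescence; concentration-effect curves fitted after normalization.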
Starred values were filed as active, the others as inactive; i = inactive; ? = inconclusive; . = not tested or not shown; ! = not confirmed by another sample; [ ] = remark or other dose. The call rests on the fitted dose curve; in most records, active means well fitted curve in the direction sought with a large enough effect; inconclusive means small, poorly fitted or top-dose-only effect, or another doubt; inactive means no such curve, though single readings can be large; an effect the other way counts as inactive or inconclusive. Potency means the concentration at half of the fitted maximal effect.

SMILES | KB-3-1 cytotox | HT1080-NT tox | HT1080 IDH1KD tx | S2 tox | ATXN2 expr inh | KB-V1 MDR tox
COC(=O)CSC1=NS(=O)(=O)c2ccccc21 | i | -0.8% | ? | ? | ? | i
Cc1cc(CC(C)C)n(-c2nc3ccccc3c(=O)n2OCc2ccccc2)n1 | ? | -13.3% | -14.3% | i | 3.9% | 9.2µM*
CCC(C)n1c(SCc2ccccc2)nc2ccsc2c1=O (stereo not given) | ? | -4.0% | 1.4% | i | -13.5% | 10.3µM*
O=C(Nc1ccccc1C(F)(F)F)C1(S(=O)(=O)c2ccc(Cl)cc2)CC1 | i | . | . | i | -4.8% | i
O=C(c1ccc(Br)cc1)C(CN1CCOCC1)c1ccccc1 (stereo not given) | ? | 10.3µM* | 7.31µM* | . | 26.7µM* | ?
CN(C)c1ccc(/C=C/c2ccnc3ccc(-c4ccccc4)cc23)cc1 | i | . | . | . | . | i
CN(CC(=O)Nc1sc2c(c1C#N)CCCCC2)Cc1nc2ccccc2c(=O)[nH]1 | i | -7.0% | -15.8% | i | -14.9% | 16.4µM*
CCCCCCCCCCCC[n+]1ccc(C)c2ccccc21 | 4.11µM* | . | . | . | . | i
O=S1(=O)N=C(Oc2cccc(-c3ccccc3)c2)c2ccccc21 | i | . | . | . | . | i
COc1cc(/C=C/C(=O)/C=C(O)/C=C/c2ccc(O)c(OC)c2)ccc1O | ? | ? | ? | ? | ? | i
O=C(N/N=C/C=C\c1ccccc1[N+](=O)[O-])c1cc(-c2ccc3ccccc3c2)n[nH]1 | i | 13µM* | 14.6µM* | ? | -30.9% | i
O=C(c1ccc(CS(=O)c2cccc(Cl)c2)o1)N1CCCCCC1 (stereo not given) | i | 10.1% | 9.9% | i | -15.2% | 23.1µM*
COc1ccc(C(=O)O/N=C(\N)c2ccccn2)cc1 | ? | 13µM* | 16.4µM* | i | 11.2µM* | i
COc1ccccc1N1C(=O)c2ccccc2NC1c1ccncc1 (stereo not given) | i | 12.0% | 8.1% | ? | -18.0% | i
CCOc1ccc(/C=C2/SC(=O)NC2=S)cc1 | i | -12.5% | -2.4% | ? | 14.0% | i
CCOC(=O)c1sc2ncnc(NCC(c3cccs3)N(C)C)c2c1C (stereo not given) | i | -19.6% | -13.0% | i | 0.0% | 20.6µM*
CC(C)c1ccc2occ(CC(=O)Nc3ccccc3Cl)c2c1 | i | . | . | i | 1.8% | i
O=C(CC1(O)C(=O)N(C/C=C/c2ccccc2)c2ccccc21)c1ccccn1 (stereo not given) | ? | ? | 10µM* | i | -24.9% | ?
O=C(Nc1cc(C(F)(F)F)ccc1N1CCCCC1)c1cccc([N+](=O)[O-])c1 | i | -1.3% | -3.6% | i | -15.4% | 16.4µM*
CSc1ncc2c(n1)-c1ccccc1N(Cc1ccccc1)S2(=O)=O | i | . | . | i | -3.0% | i
O=C(NN=Cc1c(O)ccc2ccccc12)c1ccncc1 | i | ? | ? | i | ? | 0.461µM*
CCCCCn1c(NCc2ccco2)nc2ccccc21 | i | -18.4% | 2.3% | ? | -13.1% | i
Cc1ccc(S(=O)(=O)c2c(C)nn(C(C)(C)C)c2OC(=O)c2cccs2)cc1 | i | 23.1µM* | 25.9µM* | i | ? | i
COc1cccc(-c2cc(C(=O)NCCc3ccc(OC)c(OC)c3)no2)c1 | i | . | . | i | -5.1% | i
COc1ccccc1/C=C/C1(C(=O)NC2CCCC2)CC(=O)N1c1ccc(C)cc1 (stereo not given) | 20.6µM* | ? | ? | ? | ? | 2.91µM*
SMILES | KB-3-1 cytotox | HT1080-NT tox | HT1080 IDH1KD tx | S2 tox | ATXN2 expr inh | KB-V1 MDR tox
CCCN(CCC)CCCNC(=O)c1cnn(-c2ccc(F)cc2)c1-n1cccc1 | i | . | . | i | -17.7% | i
CCCS(=O)(=O)Nc1ccc(Nc2c3ccccc3nc3ccccc23)c(OC)c1 | ? | -9.4% | ? | 11.9µM* | ? | 23.1µM*
CCOC(=O)c1cccc(NS(=O)(=O)c2cc(-c3cnc(C4CC4)o3)ccc2C)c1 | i | . | . | ? | -31.6% | i
CCOC(=O)c1ccccc1OC(=O)CS(=O)c1ccccc1[N+](=O)[O-] (stereo not given) | i | -13.5% | -6.5% | i | 2.2% | i
O=C(COc1ccccc1)N1CCN(c2nnc(-c3ccccc3)c3ccccc23)CC1 | ? | ? | -23.1% | i | -31.4% | 4.11µM*
Cc1ccc(-n2nnnc2SCC(=O)N2CCCCC2)cc1 | i | 2.5% | -1.2% | i | 19.5% | 9.2µM*
CCN(CC)c1ccc(NC(=O)CCCCCN2C(=O)c3ccccc3C2=O)cc1 | i | -5.9% | -11.3% | i | -1.0% | 4.61µM*
CN(C)c1ccc(-c2nnc(SCC(=O)NCc3ccco3)n2C)cc1 | i | . | . | . | . | i
O=C(/C=C\c1ccco1)Nc1nc(-c2ccc3ccccc3c2)cs1 | i | -14.7% | -25.8% | i | ? | ?
CCCCCCN1C[C@H](n2cc(COC(=O)c3ccccc3)nn2)[C@@H](O)C[C@@H]1c1ccccc1 | i | 1.7% | 5.1% | ? | 0.0% | i
O=C(Nc1cccc(S(=O)(=O)N2CCCCC2)c1)c1ccc([N+](=O)[O-])o1 | ? | 10.3µM* | 5.17µM* | ? | ? | ?
COc1cc(/C=C/C(=O)c2ccc3c(c2)OCO3)cc(Cl)c1O | i | ? | 23.1µM* | . | -6.9% | i
CN(C)S(=O)(=O)c1ccc(C(=O)NC2CC(=O)N(c3ccc4c(c3)OCCO4)C2)cc1 (stereo not given) | i | . | . | i | -5.4% | ?
Cc1nc(NCc2c(F)cccc2F)sc1-c1ccn(CCN2CCOCC2)n1 | . | . | . | i | . | .
COCCOC(=O)c1sc2nc[nH]c(=O)c2c1C | i | ? | 5.4% | i | -12.4% | i
COc1cccc(OC)c1C(=O)NNC(=O)c1cccc(COc2ccc3c(c2)CCC3)c1 | i | -12.5% | -18.4% | i | 5.62µM* | ?
CCCC(=O)NC1=C(Cl)C(=O)c2ccccc2C1=O | ? | ? | 7.31µM* | . | -19.3% | ?
CC1Cc2ccccc2N1C(=S)NC(=O)c1cccc(Br)c1 (stereo not given) | ? | -7.6% | -2.1% | ? | ? | ?
